# A number with no mark means an inactive call. Active and inactive are the calls of the source.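 The calls were made as follows: active = EC50 at or below 10 µM; inactive = EC50 above 10 µM.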
# Assay: compound autofluorescence in calcium buffer – biochemical, fluorescence, no RTF in test wells, artefact control for cardiac thin filament activator project, dose response (AID 504697);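 also: emission near 535 nm under roughly 485 nm excitation as for IANBD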
# Details: compound-only fluorescence in RTF assay buffer with Ca2+ (no RTF in test wells), artifact counterscreen
row,Structure (SMILES),EC50
1,O=C1c2ccsc2SCCN1Cc1ccc(F)cc1,> 71.5 µM
2,Cc1ccc(/C=C2\Oc3c(ccc(O)c3CN3CCN(CCO)CC3)C2=O)cc1,34.2 µM
3,C=CCn1c(C)c(/C=C/c2cc[n+](C)cc2)c2ccccc21,4.64 µM (active)
4,Nc1ccc2nc3c(=O)[nH]c(=S)[nH]c3nc2c1,2.93 µM (active)
5,CCc1ccc2c(COC(=O)CNS(=O)(=O)c3ccc(NC(C)=O)cc3)cc(=O)oc2c1,> 71.5 µM
6,Cn1nccc1NC(=O)Nc1cccc(Cl)c1Cl,> 71.4 µM
7,COc1cc(CCCN2C(=S)NC[C@@H]2CC2CCCCC2)cc(OC)c1OC,> 71.5 µM
8,N=c1c2c(ncn1Cc1ccco1)Oc1cc(O)ccc1C2c1ccccc1 (stereo unspecified),> 71.4 µM
9,COc1ccc(/C=C2/SC(c3ccc(C)cc3)=NC2=O)cc1OC,1.43 µM (active)
10,N=c1n(Cc2ccccc2)c2ccccc2n1CC(O)c1ccco1 (stereo unspecified),> 71.5 µM
11,C/C(O)=c1/ccc2cccc3nc(C)nc1c23,> 23.8 µM
12,O=C(COC(=O)c1ccc(O)cc1)Nc1ccc2c(c1)OCCO2,> 71.5 µM
13,C=CCOc1ccc(Br)cc1CNCC,> 71.6 µM
14,COc1ccccc1NS(=O)(=O)c1cc(NC(=O)c2cc3ccccc3oc2=O)ccc1C,> 71.5 µM
15,COc1cc(-c2c(-c3ccc4c(c3)OCO4)noc2C)ccc1F,> 71.4 µM
16,Fc1ccc(-c2nnc(-c3ccc(Cl)cc3Cl)o2)cc1,> 71.5 µM
